SMILES strings stand for the structures. Compounds without any hit were thinned out: in the full panel of roughly 83,000, 20% have a hit.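 Activity criterion: percent growth below 10, measured after cells in 96-well plates were exposed to a single compound concentration for 48 hours.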 Unmarked numbers belong to inactive results. Activity calls are given as the source filed them.

What all share (test): NCI-60 one-dose screen, 48 h (100 = growth as untreated, 0 = no growth, -100 = all killed)
The subject of one assay is NCI-H226 lung. The note with it: 10 µM.
A further assay has as its system HOP-62 NSCLC. The note with it: 10 µM.
In a further assay the test system is NCI-H460 lung. The note with it: 10 µM.
In the next assay the test system is A549/ATCC NSCLC. The note with it: 10 µM.
The subject of the next assay is COLO 205 colon. The note with it: 10 µM.
The next assay deals with DU-145 prostate. The note with it: 10 µM.
The next assay deals with K-562 leukemia. The note with it: 10 µM.
The subject of another assay is SF-539 CNS. Conditions: 10 µM.
In a further assay the test system is M14 melanoma. The note with it: 10 µM.
The test system of a further assay is HCT-15 colon. The note with it: 10 µM.
For the next assay, the system named is HT29 colon. The note with it: 10 µM.
The next assay has as its system SNB-75 CNS. The note with it: 10 µM.
For a further assay, the system named is SNB-19 CNS. Conditions: 10 µM.
The next assay concerns U251 CNS. Conditions: 10 µM.
The next assay concerns PC-3 prostate. Conditions: 10 µM.
A further assay concerns LOX IMVI melanoma. Conditions: 10 µM.
Another assay relates to MOLT-4 leukemia. The note with it: 10 µM.
In a further assay the test system is RPMI-8226 leukemia. The note with it: 10 µM.
A further assay concerns SK-OV-3 ovarian. Conditions: 10 µM.
The subject of a further assay is MDA-MB-468 breast. The note with it: 10 µM unless noted.

For `C#C[C@]1(O)CC[C@H]2[C@@H]3CC=C4c5sc(Nc6ccc(C(F)(F)F)cn6)nc5CC[C@]4(C)[C@H]3CC[C@@]21C`, the growth in the assay with NCI-H226 lung was 16.2%; in the assay on HOP-62 NSCLC, 10.9%; in the assay on NCI-H460 lung, -35.8% (active); in the assay with A549/ATCC NSCLC it was 7.15% (active); in the assay with COLO 205 colon, -87% (active); in the assay with DU-145 prostate, 8.36% (active). The growth with K-562 leukemia was 7.48% (active); in the assay with SF-539 CNS it was -45.3% (active); with M14 melanoma, -21.4% (active); in the assay with HCT-15 colon, -34.8% (active); in the assay on HT29 colon, -31.8% (active); in the assay with SNB-75 CNS it was 28.5%. In addition, the growth was 8.33% (active) with SNB-19 CNS; -82.9% (active) in the assay on U251 CNS; 1.89% (active) with PC-3 prostate; -98.5% (active) with LOX IMVI melanoma; -8.2% (active) in the assay with MOLT-4 leukemia; -6.6% (active) with RPMI-8226 leukemia. The values for the growth in the assay with SK-OV-3 ovarian and in the assay with MDA-MB-468 breast were -4.49% (active) and 4.25% (active), respectively.
Take `O=C(CSc1nc2ccccc2c(=O)n1-c1ccc(Cl)cc1)Nc1ccc(-c2nc3ccccc3[nH]2)cc1`: the growth was 30.1% in the assay with NCI-H226 lung; 5.56% (active) with HOP-62 NSCLC; -12.6% (active) with NCI-H460 lung; -16.8% (active) with A549/ATCC NSCLC; -12% (active) in the assay with COLO 205 colon; -8.05% (active) with DU-145 prostate. Besides, the growth in the assay with K-562 leukemia was 2.71% (active); in the assay on SF-539 CNS, -29.4% (active); in the assay with M14 melanoma it was -36.6% (active); in the assay with HCT-15 colon it was -7.08% (active); in the assay on HT29 colon, -38.9% (active); in the assay on SNB-75 CNS, -39.1% (active). The growth is 18.3% with SNB-19 CNS; -61.4% (active) in the assay with U251 CNS; -54.2% (active) with PC-3 prostate; -88.2% (active) in the assay on LOX IMVI melanoma; -7.88% (active) in the assay with MOLT-4 leukemia; 22.4% in the assay with RPMI-8226 leukemia. For the same compound, the growth in the assay with SK-OV-3 ovarian was 94.2%; in the assay with MDA-MB-468 breast, -41.7% (active).
As for `Cc1cc(N=C2NC(=O)/C(=C/c3cc(C(C)(C)C)c(O)c(C(C)(C)C)c3)S2)n[nH]1`, the growth in the assay on NCI-H226 lung was 10.3%; in the assay on HOP-62 NSCLC it was 8.56% (active); with NCI-H460 lung it was 0.397% (active); in the assay with A549/ATCC NSCLC, 9.9% (active); in the assay with COLO 205 colon it was -9.38% (active); in the assay on DU-145 prostate, 27.2%. The growth in the assay on K-562 leukemia was 18.3%; in the assay with SF-539 CNS, 18.9%; in the assay with M14 melanoma it was 24.7%; in the assay on HCT-15 colon, 6.98% (active); with HT29 colon it was 9.22% (active); in the assay with SNB-75 CNS it was 1.49% (active). For the same compound, the growth with SNB-19 CNS is 21.1%; in the assay with U251 CNS it was 6.8% (active); in the assay with PC-3 prostate it was 10.7%; in the assay on LOX IMVI melanoma, 1.11% (active); in the assay on MOLT-4 leukemia it was 11%; in the assay on RPMI-8226 leukemia, 1.11% (active). Further, the growth in the assay on SK-OV-3 ovarian is -27.9% (active); in the assay on MDA-MB-468 breast, -0.214% (active).
Consider `COc1ccc(-n2c(SCC(=O)NNS(=O)(=O)c3ccccc3)nc3ccc(Cl)cc3c2=O)cc1`, for which the growth is 91% with NCI-H226 lung; 96.6% in the assay with HOP-62 NSCLC; 115% in the assay with NCI-H460 lung; 106% in the assay on A549/ATCC NSCLC; 120% in the assay on COLO 205 colon; 113% in the assay on DU-145 prostate. In addition, the growth in the assay with K-562 leukemia was 99.5%; with SF-539 CNS, 97.6%; in the assay with M14 melanoma it was 104%; with HCT-15 colon, 92%; in the assay with HT29 colon, 114%; in the assay on SNB-75 CNS, 98.7%. Further, the growth with SNB-19 CNS is 98.6%; in the assay with U251 CNS it was 101%; with PC-3 prostate, 88.4%; in the assay with LOX IMVI melanoma, 87.2%; in the assay on MOLT-4 leukemia, 93.4%; in the assay with RPMI-8226 leukemia, 99%. The growth is 66.1% in the assay with SK-OV-3 ovarian and 102% in the assay on MDA-MB-468 breast.
On to `COc1ccc(Cc2nn(CC(=O)N/N=C/c3ccc(Br)cc3)c(=O)c3c(C)noc23)cc1`, for which the growth with NCI-H226 lung was 55.3%; with HOP-62 NSCLC it was 2.75% (active); with NCI-H460 lung it was 9.38% (active); in the assay on A549/ATCC NSCLC, 6.92% (active); in the assay on COLO 205 colon, 52.2%; with DU-145 prostate it was 55.4%. In addition, the growth was 51.8% with K-562 leukemia; 13% with SF-539 CNS; 57.6% in the assay with M14 melanoma; 63.8% with HCT-15 colon; 63.4% in the assay with HT29 colon; -30.1% (active) in the assay on SNB-75 CNS. Besides, the growth with SNB-19 CNS was 21.6%; in the assay with U251 CNS, -27.7% (active); with PC-3 prostate it was 43.9%; with LOX IMVI melanoma it was 25.9%; in the assay with MOLT-4 leukemia, 63.2%; in the assay with RPMI-8226 leukemia it was 55.4%. The growth was -30% (active) in the assay with SK-OV-3 ovarian and 26.4% in the assay on MDA-MB-468 breast.
For `COc1cc(C2CC(c3ccccc3)=Nc3c(N)nc(N)nc3N2)ccc1Oc1nc(NCCO)nc(N2CCOCC2)n1` (stereo not given), the growth with NCI-H226 lung is 92.5%; in the assay with HOP-62 NSCLC it was 106%; with NCI-H460 lung, 110%; with A549/ATCC NSCLC, 107%; with COLO 205 colon, 112%; in the assay on DU-145 prostate, 115%. For the same compound, the growth was 91.3% with K-562 leukemia; 97.5% in the assay with SF-539 CNS; 104% in the assay with M14 melanoma; 99.4% with HCT-15 colon; 112% with HT29 colon; 84.3% with SNB-75 CNS. The growth was 89.8% with SNB-19 CNS; 98.1% in the assay with U251 CNS; 101% in the assay on PC-3 prostate; 107% in the assay with LOX IMVI melanoma; 91.3% in the assay on MOLT-4 leukemia; 104% with RPMI-8226 leukemia. Besides, the figures for the growth in the assay on SK-OV-3 ovarian and in the assay on MDA-MB-468 breast were 115% and 88%, respectively.
In the case of `C#C[C@]1(O)CC[C@H]2[C@@H]3CC=C4c5sc(Nc6ccc(N(C)C)cc6)nc5CC[C@]4(C)[C@H]3CC[C@@]21C`, the growth is -43.2% (active) in the assay with NCI-H226 lung; 10.7% in the assay on HOP-62 NSCLC; 7.37% (active) in the assay on NCI-H460 lung; 20.5% in the assay on A549/ATCC NSCLC; -28.6% (active) in the assay on COLO 205 colon; -8.05% (active) with DU-145 prostate. In addition, the growth with K-562 leukemia was 4% (active); with SF-539 CNS it was -75.7% (active); with M14 melanoma it was -12.3% (active); in the assay on HCT-15 colon, -37.5% (active); in the assay with HT29 colon, -53.5% (active); in the assay with SNB-75 CNS, 33.8%. Besides, the growth with SNB-19 CNS is 18.1%; in the assay with U251 CNS, -75% (active); with PC-3 prostate, 5.44% (active); in the assay with LOX IMVI melanoma, -80.3% (active); in the assay on MOLT-4 leukemia, -6.03% (active); with RPMI-8226 leukemia it was -42% (active). For the same compound, the growth in the assay on SK-OV-3 ovarian was -39.5% (active); with MDA-MB-468 breast, -56.3% (active).
Turning to `Cc1cc(N=C2NC(=O)S/C2=C\c2ccc(F)cc2)n[nH]1`, the growth with NCI-H226 lung is 17.1%; in the assay with HOP-62 NSCLC it was 26.7%; in the assay on NCI-H460 lung, 5.74% (active); with A549/ATCC NSCLC, 18.9%; in the assay on COLO 205 colon, 19.2%; with DU-145 prostate it was 30%. Moreover, the growth is 15.4% in the assay with K-562 leukemia; 4.62% (active) with SF-539 CNS; -30.7% (active) in the assay on M14 melanoma; 13.9% in the assay with HCT-15 colon; 6.68% (active) with HT29 colon; 2.65% (active) with SNB-75 CNS. Also, the growth is 27.4% in the assay on SNB-19 CNS; 5.06% (active) with U251 CNS; 6.14% (active) in the assay on PC-3 prostate; -59.8% (active) in the assay with LOX IMVI melanoma; 10.5% in the assay on MOLT-4 leukemia; -14.7% (active) in the assay with RPMI-8226 leukemia. For the same compound, the growth in the assay on SK-OV-3 ovarian is 44.3%; in the assay with MDA-MB-468 breast it was -5.57% (active).

These data come from PubChem BioAssay (NCI).
